# Bioassay records deposited in PubChem BioAssay by Broad Institute.
# Sampled rows, rich in hits. Any-hit rate of the full collection: about 2.4%.
# Pf Dd2 inh = P. falciparum Dd2 growth inhibitors, primary screen, SYBR Green fluorescence, single dose replicates | 72 h; hits give low values | activity change, % at 10 µM | actives 2.3% (n = 94,000) | AID 1159554, 2015; in the data active = activity change below about -80%
# C diff HTS = C. difficile growth inhibitors, primary screen, HTS; growth activity, negative = inhibition, % at 16 µg/mL (by protocol); actives 0.25% (n = 86,000); Clostridium difficile clinical isolate growth, OD600, 24 h; hits give low values;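 active = mean growth activity at or below -80% and every replicate also at or below -80%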;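 note: 0% = DMSO wells and -100% = levofloxacin 16 µg/mL wells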
# * hit, by the source's call; . = no result shown; ! = not confirmed by another sample.
SMILES,Pf Dd2 inh,C diff HTS
COc1ccc(C#Cc2ccc3c(c2)O[C@@H](CN(C)S(=O)(=O)c2ccccc2F)[C@@H](C)CN([C@H](C)CO)S3(=O)=O)cc1,-88*,0
O=C(Nc1ccc2c(c1)OCO2)N[C@H]1CC[C@@H](CC(=O)N2CCN(c3ccccc3)CC2)O[C@@H]1CO,27,1
COc1ccc2c3c(n(C)c2c1)[C@@H](CO)N(C(=O)Nc1ccc(F)cc1)CC31CN(C(=O)c2ccccc2F)C1,-92*,-2
C[C@H](CO)N1C[C@H](C)[C@H](CN(C)C(=O)Nc2ccccc2)Oc2c(NS(C)(=O)=O)cccc2C1=O,13,3
COc1ccc(C#Cc2ccc([C@H]3[C@@H](CO)N4CCCCN(C(=O)Nc5ccccc5F)C[C@H]34)cc2)cc1,-77,16
CCCNC(=O)C[C@@H]1CC[C@H]2[C@@H](COC[C@@H](O)CN2C(=O)Nc2ccccc2OC)O1,3,.
CN(C)C(=O)c1cccc(-c2ccc3c(c2)[C@H]2[C@H](CCN2C(=O)C2CC2)[C@H](CO)N3)c1,-7,-3
COc1ccccc1S(=O)(=O)N[C@H]1C=C[C@@H](CC(=O)N2CCN(C)CC2)O[C@@H]1CO,5,-4
COc1ccccc1C#Cc1ccc([C@@H]2[C@@H](C#N)N(C(=O)C3CCCC3)[C@@H]2CO)cc1,-63,-4
CCCN(C)C[C@@H]1OCCCC[C@H](C)Oc2ccc(NC(=O)c3ccccc3)cc2C(=O)N([C@@H](C)CO)C[C@@H]1C,-41,0
COc1ccc2c3c(n(C)c2c1)[C@H](CO)N(Cc1ccccc1F)CC31CN(CC2CC2)C1,23,.
CC(C)CC#Cc1ccc([C@@H]2[C@@H](CO)N3C(=O)CN(C(=O)Cc4ccccc4)C[C@H]23)cc1,-37,72
COc1ccc2c3c(n(C)c2c1)[C@H](CO)N(C(=O)Nc1ccc(F)cc1)CC31CN(Cc2cccnc2)C1,-89*,3
CC(C)C#Cc1ccc([C@H]2[C@H](CO)N3CCCCN(C(=O)c4ccc5c(c4)OCO5)C[C@@H]23)cc1,-41,-10
C[C@@H]1CN([C@H](C)CO)C(=O)c2cc(NC(=O)CCC(F)(F)F)ccc2O[C@@H](C)CCCCO[C@H]1CN(C)S(C)(=O)=O,46,3
C[C@@H]1CN([C@H](C)CO)C(=O)c2cc(NC(=O)Cc3ccccc3)ccc2O[C@@H](C)CCCCO[C@@H]1CN(C)Cc1ccc(Cl)c(Cl)c1,-55,6
C[C@H]1CN([C@@H](C)CO)C(=O)c2c(c3ccccc3n2C)-c2ccccc2CO[C@@H]1CN(C)Cc1ccc(O)cc1,-59,2
Cc1ccc(S(=O)(=O)N(C)C[C@@H]2OCc3ccccc3-c3c(n(C)c4ccccc34)C(=O)N([C@H](C)CO)C[C@H]2C)cc1,-82*,.
C[C@@H]1CN([C@H](C)CO)C(=O)c2cccc(NC(=O)c3nc4ccccc4s3)c2O[C@H]1CN(C)Cc1ccc(C(=O)Nc2ccccc2N)cc1,-92*,.
O=C(Nc1ccccc1F)N1CCCCN2[C@H](C1)[C@H](c1ccc(/C=C/c3ccccc3)cc1)[C@@H]2CO,-14,41
CN(C)C(=O)c1cccc(-c2ccc(C3[C@@H]4CN(Cc5ccc6c(c5)OCO6)C[C@H]3N4)cc2)c1 (stereo partly drawn),-70,10
CC(=O)N1[C@H](C(=O)N[C@@H](C)c2ccccc2)[C@@H](CO)[C@@H]2Cn3c(cccc3=O)[C@@H]21,6,2
Cc1ccc(S(=O)(=O)N(C)C[C@@H]2Oc3c(NC(=O)CCCCCC(=O)Nc4ccccc4N)cccc3C(=O)N([C@@H](C)CO)C[C@H]2C)cc1,-88*,-6
C[C@H](CO)N1C[C@H](C)[C@@H](CN(C)C(=O)Nc2ccc(C(F)(F)F)cc2)OCCCC[C@H](C)Oc2ccc(NC(=O)c3ccccc3)cc2C1=O,-51,9
C[C@@H]1CN([C@H](C)CO)C(=O)c2cccc(NC(=O)C3CCCCC3)c2O[C@H]1CN(C)Cc1ccc(C(=O)Nc2ccccc2N)cc1,-86*,15
SMILES,Pf Dd2 inh,C diff HTS
COc1ccc(NC(=O)Nc2ccc3c(c2)C(=O)N([C@H](C)CO)C[C@H](C)[C@H](CN(C)S(=O)(=O)c2ccc(Cl)cc2)OCCCC[C@@H](C)O3)cc1,-82*,10
C[C@H](CO)N1C[C@H](C)[C@@H](CN(C)S(C)(=O)=O)Oc2ccc(NS(=O)(=O)c3ccc(Cl)cc3)cc2C1=O,-15,1
COc1ccc(NC(=O)N(C)C[C@@H]2OCCCC[C@@H](C)Oc3ccc(NC(=O)c4ccccc4)cc3C(=O)N([C@@H](C)CO)C[C@H]2C)cc1,-19,3
COCC#Cc1ccc2c(c1)O[C@H](CN(C)S(=O)(=O)c1cccc(F)c1)[C@H](C)CN([C@H](C)CO)S2(=O)=O,-82*,3
C[C@@H]1CCCCO[C@H](CN(C)C(=O)NC2CCCCC2)[C@@H](C)CN([C@@H](C)CO)C(=O)c2cc(NC(=O)Nc3ccc(C(F)(F)F)cc3)ccc2O1,-83*,10
COc1ccc(-c2ccc([C@@H]3[C@H]4CN(C(=O)NC(C)C)CC(=O)N4[C@H]3CO)cc2)cc1,-87*,-1
CN(C)c1ccc2c(c1)[C@@H]1C[C@@H](CC(=O)NCc3cc(F)ccc3F)O[C@@H](CO)[C@@H]1O2,-87*,.
CC(C)NC(=O)N1CC2(C1)[C@@H](c1ccccc1)[C@H](CO)N2C(=O)C1CCCCC1,21,-2
C[C@@H]1CCCCO[C@H](CN(C)C(=O)Nc2ccc(F)cc2)[C@H](C)CN([C@@H](C)CO)C(=O)c2cc(NC(=O)Cc3ccccc3)ccc2O1,-82*,-1
C[C@H]1CN([C@@H](C)CO)C(=O)c2ccccc2-c2ccccc2CO[C@@H]1CN(C)C(=O)Nc1cccc(F)c1,-41,.
O=C(Nc1cc(F)ccc1F)N1CC(=O)N2[C@H](C1)[C@@H](c1ccc(-c3ccccc3)cc1)[C@@H]2CO,0,4
Fc1cccc(-c2ccc([C@@H]3[C@@H]4CN(Cc5nccs5)C[C@H]3N4)cc2)c1,-47,64
C[C@H](CO)N1C[C@H](C)[C@@H](CN(C)C(=O)C2CC2)Oc2ncc(/C=C/c3ccccc3)cc2C1=O,-36,.
O=C(c1ccncc1)N1C[C@@H]2N[C@H](C1)C2c1ccc(/C=C/c2ccccc2)cc1 (stereo partly drawn),2,-1
CCCNC(=O)N1[C@@H](C#N)[C@@H](c2ccccc2)[C@@H]1CO,8,-23
CN(C)C(=O)C[C@H]1C=C[C@@H](NC(=O)Nc2cccc(F)c2)[C@@H](CO)O1,2,-1
C[C@@H]1CN([C@H](C)CO)C(=O)c2cccc(NC(=O)Nc3ccc(C(F)(F)F)cc3)c2O[C@@H]1CN(C)Cc1ccc(C(=O)Nc2ccccc2N)cc1,-90*,40
O=C(C1CCCC1)N1CCCCN2[C@H](C1)[C@H](c1ccc(C#CC3(O)CCCC3)cc1)[C@@H]2CO,38,4
N#Cc1cccc(-c2ccc3c(c2)[C@@H]2[C@@H](CCN2C(=O)C2CCCCC2)[C@@H](CO)N3)c1,3,-22
C[C@@H]1CCCCO[C@@H](CN(C)S(=O)(=O)c2ccc(Cl)cc2)[C@H](C)CN([C@@H](C)CO)C(=O)c2cc(NC(=O)Nc3ccccc3)ccc2O1,-67,.
